Screening results (PubChem BioAssay)
IEC-6 cytotox – cytotoxicity in IEC-6 intestinal epithelial cells, primary screen, cytotoxicity control for KLF5 inhibitor project, cell-based, luminescence | IEC-6 cytotoxicity, luminescence viability | inhibition, % at 5 µM | 290,000 tested, 0.78% active | AID 1825, 2009; in the data active = inhibition above about 22%
BaF3 parental – parental Ba/F3 cell viability inhibition, counter-screen for JAK2V617F inhibitor project, murine pro-B, CellTiter-Glo luminescence; CellTiter-Glo ATP luminescence; inhibition, % at 5.6 µM; 220,000 tested, 1.1% active; AID 1486, 2009;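 active = inhibition above a per-campaign cutoff, the mean inhibition of all tested compounds plus 3 SD, cut at about 27% in these data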
GPR7 antag – GPR7 receptor antagonists, primary screen, cell-based, fluorescence, single concentration; GPR7-expressing cells, fluorescence antagonist assay; AID 1861, 2009; 290,000 tested, 1.1% active; inhibition, % at 4.4 µM; Neuropeptides B/W receptor type 1 (Homo sapiens), P48145; in the data active = inhibition above about 16%, passing the limit was not always enough;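 also: cells stimulated with the agonist NPW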
Target sequence (P48145 whole entry, looked up): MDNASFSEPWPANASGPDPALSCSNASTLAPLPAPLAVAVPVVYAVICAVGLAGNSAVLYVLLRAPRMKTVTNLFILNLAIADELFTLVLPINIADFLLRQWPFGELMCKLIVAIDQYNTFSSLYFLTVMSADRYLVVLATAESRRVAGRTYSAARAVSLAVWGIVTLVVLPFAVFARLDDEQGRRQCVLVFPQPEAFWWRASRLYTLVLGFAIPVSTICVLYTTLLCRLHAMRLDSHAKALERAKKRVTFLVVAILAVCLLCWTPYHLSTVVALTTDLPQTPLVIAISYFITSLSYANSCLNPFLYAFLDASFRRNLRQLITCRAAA
Ba/F3 V617F tox – reduced viability of JAK2V617F-dependent Ba/F3 cells, primary screen, JAK2V617F inhibitor project, cell-based, Ba/F3 EpoR-JAK2V617F, luminescence | ATP luminescence | inhibition, % at 5.6 µM | 220,000 tested, 1.1% active | AID 1446, 2008;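 active = inhibition above the campaign mean plus 3 SD over all tested compounds, cut at about 24% in these data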;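 also: cytokine-independent growth of Ba/F3 cells driven by EpoR plus mutant JAK2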
FID counter – compounds displacing fluorescent DNA intercalator, primary screen, artefact control for HCV NS3 helicase inhibitor project, biochemical, FID fluorescence. inhibition, % at 7.9 µM. 290,000 tested, 0.17% active. AID 1845, 2009. DNA fluorescent intercalator displacement; in the data active = inhibition above about 37%;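 also: higher means more ethidium bromide displaced from hairpin DNA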
KLF5 inh – KLF5 expression inhibitors, primary screen, DLD-1 cells, luminescence; 290,000 tested, 0.23% active; inhibition, % at 5 µM; AID 1700, 2009; DLD-1 KLF5 promoter-luciferase reporter;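 active = inhibition above a per-plate limit of that plate's mean compound inhibition plus 3 SD, cut at about 60% in these data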;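 also: higher means less KLF5 promoter-driven luciferase light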
Numbers stand for hits; - = inactive; . = not tested or not shown. A selection: hits, their analogues and other compounds. The true share with any hit is near 2.6%.

SMILES	IEC-6 cytotox	BaF3 parental	GPR7 antag	Ba/F3 V617F tox	FID counter	KLF5 inh
COc1cc(-c2nc(CCNC(=O)c3ccco3)cs2)cc(OC)c1OC	-	.	-	.	-	-
CCOc1ccc(OCC)c(S(=O)(=O)NCc2ccccc2)c1	-	.	-	.	-	-
Nc1nonc1-n1nnc(C(=O)N/N=C/c2ccccc2)c1CN1CCc2ccccc21	-	.	-	.	-	-
Cc1ccccc1C(=O)N1N=C(c2cccc(NS(C)(=O)=O)c2)CC1c1cccs1 (configuration not stated)	-	.	-	.	-	-
CC(C)(C)C(=O)NC(=S)Nc1ccccc1C(=O)Nc1ccccc1	-	95.3	-	-	-	-
COC(=O)c1cccc(NC(=O)/C=C/c2cccc([N+](=O)[O-])c2)c1	-	-	-	-	-	-
CCCn1c2c(c(=N)c3c1CCC3)CCC2	-	54	-	46	-	-
Cc1ccc(-n2c(-c3ccccc3)c[n+]3c2CCc2ccccc2-3)c(C)c1	27	81	64	100	-	-
CCCCC(=O)Nc1cc(OCC)c(NC(=S)NC)cc1OCC	-	61.9	-	23.7	-	-
O=C(NCc1ccc(Cl)cc1)c1cc2ccccc2oc1=O	-	.	-	.	-	-
Cc1ccc(C(=O)NC(NC(=O)c2ccc(C)cc2)C(Cl)Cl)cc1	-	-	-	-	-	-
CCCn1c2c(c(=N)c3c1CCC3)CCCC2	-	65	-	65	-	-
Cc1no[n+]([O-])c1COc1ccccc1/C=N/n1nnnc1N	-	-	-	-	-	-
CCC(=O)N/C(N)=N/c1nc(C)c2cc(C)c(C)cc2n1	-	53	-	38	-	-
CC(C)c1nnc(SCC(=O)NC(C)(C)C)n1C	-	-	-	-	-	-
O=C(CSc1nccc(=O)[nH]1)Nc1ccccc1Sc1ccccc1	-	-	-	-	-	-
COc1ccc(/C=C(\NC(=O)c2ccc(Cl)cc2)C(=O)NCCCn2ccnc2)cc1OC	-	.	-	.	-	-
Clc1cccc(Cl)c1Cn1nnc(N2CCCC2)n1	-	61	-	34	-	-
Cc1nn(C)c(C(=O)NCc2ccc(Cl)cc2)c1Cl	-	34.3	-	-	-	-
CCOC(=O)C1(CC2CC2)CCN(Cc2ccc(OC)cc2F)CC1	-	80	-	-	-	-
CCCC[n+]1ccn(-c2nc3ccccc3nc2[N-]S(=O)(=O)c2cccs2)c1	-	86	-	98	-	-
Cc1cc(CNC(=O)Cc2c(F)cccc2Cl)nn1C	-	-	19	-	-	-
Cc1ccoc1C(=O)Nc1ccc2ccccc2c1	-	.	-	.	-	-
Cc1ccc(-c2nnc(SCC(C)C)n2C)cc1	-	33	-	30	-	-
CCN(CC)Cc1cc2[nH]c3c4ccc(Cl)cc4ncc3c2cc1OC	-	-	-	-	59	-
SMILES	IEC-6 cytotox	BaF3 parental	GPR7 antag	Ba/F3 V617F tox	FID counter	KLF5 inh
CC(C)Oc1ccc(Nc2ncnc3ccccc23)cc1	-	-	-	-	-	-
O=C(NCc1cccnc1)c1c[nH]c2cc3c(cc2c1=O)OCCO3	-	41	-	27	-	-
O=C(NC(=S)NC1CCCCCCCCCCC1)c1cccnc1	-	65	-	-	-	-
Cn1cc(CN2C[C@H]3CC[C@H]2C3)c(-c2ccccc2F)n1	-	31	-	55	-	-
CCOC(=O)c1ccc(N2C(=O)CC(N3CCC(Nc4ccc(F)cc4)CC3)C2=O)cc1 (configuration not stated)	-	49.3	-	-	-	-
CN(C)c1ccc2nc3ccc(=[N+](C)C)cc-3sc2c1	-	101	-	97	74	-
COc1ccc(/C=N/NC(=O)c2[nH]c3ccc(Br)cc3c2-c2ccccc2)c(C(=O)O)c1OC	-	-	-	-	-	-
CC1(C)CC(N2CCCC2)=CC(=[N+]2CCCC2)C1	-	69	-	79	-	-
CNC(C)C#Cc1c(-c2cc(OC)c(OC)c(OC)c2)noc1C (configuration not stated)	-	.	-	.	-	-
CC(=O)N1c2ccc(S(=O)(=O)NCC3CCC(C(=O)N4CC(C)CC(C)C4)CC3)cc2CC1C (configuration not stated)	-	.	-	.	-	-
COc1cc(C2=NOC(C(=O)NCc3cccs3)C2)cc(OC)c1OC (configuration not stated)	-	76.8	-	82.2	-	-
COc1ccc(C(C#N)N2N=C(C)CC2c2ccccc2)cc1 (configuration not stated)	-	.	-	.	-	-
COc1cccc(OC)c1C(=O)NC(=S)Nc1ccc2oc(-c3ccncc3)nc2c1	-	-	-	-	-	-
CCOc1cc(CNCCCN2CCOCC2)cc(Br)c1OCc1ccccc1Cl	-	-	39	-	40	-
O=C(Nc1ccc(Cl)c(Cl)c1)c1ccc(Cl)c(Cl)c1	-	-	-	-	-	-
Cc1ccc(Cl)cc1N1CCN(S(=O)(=O)N2CCCCC2)CC1	-	-	23	-	-	-
O=[N+]([O-])c1ccc(O)c(N=Cc2sc3ccccc3c2O)c1	-	-	-	-	-	-
CCOC(=O)c1c(NC(=O)CN(C)C2CCN(C)CC2)sc(C(=O)Nc2ccccc2)c1C	-	-	-	-	37	-
O=P(O)(O)c1cc(-c2ccccc2)oc1-c1ccccc1	-	28	-	-	-	-
COc1ccc(Cc2nnc(NCCO)[nH]c2=O)cc1	-	.	-	.	-	-
N=c1ccn(Cc2ccc(F)cc2)cc1	-	61	-	70	-	-
Cc1cc(CN(C)C(=O)c2ccc(OC3CCN(S(=O)(=O)N(C)C)CC3)cc2)n[nH]1	-	.	-	.	-	-
N#Cc1cccc2cnccc12	-	-	19	-	-	-
N/C(=N\OC(=O)COc1ccccc1)c1ccncc1	-	-	-	-	-	-
CCOC(=O)c1cc2c(ccn2C)n1CC(=O)N(Cc1ccccc1)c1ccc(F)cc1	-	-	-	-	-	-
CC(=O)c1c(C(C)=O)c(C)n(Cc2ccc3c(c2)OCO3)c1C	-	-	-	-	-	-
CC1CCc2nc3sc4c(c3c(N)c2C1)CCCC4 (configuration not stated)	-	-	-	-	-	-
O=C(/C=C/c1ccccc1)NNC(=O)c1ccco1	-	.	-	.	-	-
